Experimental data reported in PubChem BioAssay AID565 (University of Pittsburgh Molecular Library Screening Center, 2006).
Screen size: about 65,000 compounds; about 1,200 (1.8%) were called active. For the sample, actives were picked, then their nearest neighbours and some compounds at random. Unmarked numbers belong to inactive results. No stated cut-off is given here; in the data, active means inhibition above about 50%; inactive means the rest.

molecular target: Gag-Pol polyprotein (Human immunodeficiency virus type 1 group M subtype B (isolate HXB2)) (UniProt P04585); assay: blockers of HIV-1 RNase H RNA/DNA cleavage – biochemical, fluorescence, primary screen (AID 565); conditions: RT-RNase H RNA/DNA duplex cleavage, at 10 µM, stronger effect = higher value

Structure (SMILES)	inhibition
C[C@H](NC(=O)OC(C)(C)C)c1nnc(SCC(N)=O)o1	-8.59%
COC(=O)Nc1nc2ccc(Sc3ccccc3)cc2[nH]1	82.8% (active)
COc1ccc(CNC(=O)c2cc3c(=O)n4ccccc4nc3n(CC3CCCO3)c2=N)cc1 (stereo unspecified)	-18.1%
CCOC(=O)C1CCN(Cc2coc3ccc(Cl)cc3c2=O)CC1	2.73%
COc1ccc(Nc2oc(-c3ccccc3Cl)nc2C#N)cc1	54.5% (active)
CCOC(=O)N1CCN(CC(=O)n2c(C)c(C)c3ccccc32)CC1	-3.69%
COc1ccc(Cc2nnc(NS(=O)(=O)Cc3ccccc3)s2)cc1	1.94%
O=C(O)c1cccc2c1C(=O)N(C1CCCCC1)C2	-4.3%
Cc1cc(Br)ccc1NC(=O)C1CCCO1 (stereo unspecified)	-14.4%
O=C(c1ccc2c(c1)OCO2)N1CCNc2ccccc2C1	-5.92%
CCc1ccc2oc(=O)cc(CN3CCCCC3C)c2c1 (stereo unspecified)	-13.3%
Cc1nc(NC(=O)CCC(=O)O)sc1C(=O)N(C)C	0.73%
Cn1c(CNc2nc(-c3ccccc3)cs2)nnc1SCC(=O)c1ccccc1	-5.65%
Cc1csc(NC(=O)CN2CCCCCC2)n1	7.02%
Cc1cc(Nc2ccccc2)n(CCC#N)n1	-2.42%
CCCOC(=O)CC1C(=O)NCCN1Cc1ccc(F)cc1 (stereo unspecified)	15.5%
O=C(COc1ccc(S(=O)(=O)NCCc2ccccc2)cc1)N1CCCC1	-8.41%
Clc1ccccc1CSc1nnc(-c2ccco2)c(-c2ccco2)n1	55.3% (active)

Structure (SMILES)	inhibition
COc1ccc(CCn2c(=N)c(C(=O)NCc3ccco3)cc3c(=O)n4cccc(C)c4nc32)cc1	64.2% (active)
c1ccc2cc(OCCN3CCCC3)ccc2c1	-14.7%
N#C/C(=C1\CCCN1)c1nc(-c2ccccc2)cs1	-34%
CCOc1cc(/C=N/O)cc(Br)c1OC	-18.2%
O=C(Nc1ccc2c(c1)OCCO2)C1CCCN(c2ncccn2)C1 (stereo unspecified)	7.08%
O=C(CCSCCc1ccccn1)Nc1nccs1	-23.9%
O=c1c2ccccc2nnn1CSc1nc2sc3c(c2c(=O)n1CC1CCCO1)CCC3 (stereo unspecified)	-3.16%
CCCCCOC(=O)NCCOC(=O)Nc1ccc(C(=O)OCC)cc1	-14%
N#CCSc1nc2ccccc2c(=O)n1-c1ccccc1	-15%
CCC(C)(C)NC(=O)C(c1cccn1C)N(Cc1ccc(C)cc1)C(=O)Cn1nnc2ccccc21 (stereo unspecified)	50.2% (active)
Cc1ccc2[nH]c3c(c2c1)CN(C(=O)CN1CCN(c2ccccc2)CC1)CC3	-8.5%
Cc1ccnc(N2CCCC(C(=O)Nc3cc(F)ccc3C)C2)n1 (stereo unspecified)	58.3% (active)
Cc1cccc(N=C2NC(=O)CS2)c1C	-0.31%
COc1cccc(-c2nnc(NC(=O)c3ccc(S(=O)(=O)N(CC(C)C)CC(C)C)cc3)o2)c1	65.7% (active)
CCOC(=O)c1c(-n2cnnn2)sc(C)c1C	70.4% (active)
CNC(=O)CN1C(=O)c2ccccc2S1(=O)=O	4.74%
O=C(CCn1c(=S)[nH]c2ccccc2c1=O)NCCCN1CCCC1=O	-8.03%
CN(C)c1cc(N)c2ccccc2n1 (tested in a mixture with another compound)	-10%
